SMILES strings stand for the structures. Records with an inconclusive call do not appear. Calls of active or inactive are those of the source. The call rests on the fitted dose curve; in most records, active means well fitted cell-killing curve with a large enough effect; inconclusive means small, poorly fitted or top-dose-only effect, or effect the other way; inactive means no such curve, though single readings can be large or run the other way.
On the % scale 0 is the no-effect control and ±100 the full control effect; potency means the concentration at half of the fitted maximal effect.

The assay in a line: qHTS of pediatric cancer cell lines to identify multiple opportunities for drug repurposing: Confirmatory screen for LAN-5 cells (AID 1347113). Further: nearly all actives have a fitted effect of over 65% in size. The conditions noted are these: LAN-5 neuroblastoma cell viability; series mostly up to 45.9 µM; activity change, negative = cytotoxicity: at the top concentration. The text has this:
Drug repurposing or repositioning has been offered as a strategy for drug development in oncology programs. This approach has special potential for childhood cancers and other rare or orphan diseases, where the expected return on new drug development has been a disincentive to pharmaceuticals.
In this project we exploit the poly-pharmacology of drugs to discover new indications via phenotypic screening of a panel of 19 well-characterized cell lines derived from solid tumors seen in children and adolescents. The goal is to identify approved drugs with previously unrecognized anticancer properties that has the potential to reveal new mechanisms and biological processes involved in carcinogenesis or drug resistance. We employed a titration-based paradigm (quantitative high-throughput screening or qHTS), where all compounds were tested at multiple concentrations for their effect on cell viability. Concentration-response curves (CRCs) were derived directly from the primary screen, and both potency and efficacy values were used to identify compounds with robust bioactivity profiles. We screened the NIH Chemical Genomics Center (NCGC) Pharmaceutical Collection (NPC) and Mechanism Interrogation Plate (MIPE) small molecule collections of approved and investigational compounds against these cell lines; and measured metabolically active cells after 48 hours of compound treatment as a proxy for cell viability.
Assay Submitter: Nathalia J. Martinez, National Center for Advancing Translational Sciences, National Institutes of Health, Rockville, MD, USA; email: natalia.martinez@nih.gov
[1] Shen, M et al. Quantitative high-throughput phenotypic screening of pediatric cancer cell lines identifies multiple opportunities for drug repurposing. Oncotarget 2017 Dec 19;9(4):4758-4772. PMID 29435139.
The cells were obtained from University of North Carolina (UNC), Pediatric Preclinical Testing Program (PPT), and Coriell Institute (CI).
qHTS cell viability assay:
Cells were assayed in growth media at a density of 500-1,000 cells/well. Five microliters of cells were dispensed into 1,536-well, white, solid-bottom, TC-treated plates (Greiner Bio One) using a multidrop dispenser and incubated at 37 degrees C, 5% CO2, under a humidified atmosphere for 5 hours. Twenty-three nanoliters of compounds and controls (neutral control DMSO or positive control bortezomib at final concentration of 2.3 µM) were subsequently transferred by Kalypsys pintool. For primary screens, the MIPE collection was tested at 11-point dilutions (final concentrations range from 0.78 nM to 46 µM) and the NPC collection at 8-point dilutions (final concentrations range from 0.59 nM to 46 µM). Compounds tested in follow-up screens were assayed at 11-point dilutions. Cells were incubated for 48 hours, followed by addition of 3 µL of CellTiter-Glo (Promega). After a 15 min incubation at room temperature, samples were analyzed for luminescence intensity using a ViewLux High-throughput CCD imager equipped with clear filters.
Take `Cc1c(C(=O)Nc2cccc(C(F)(F)F)c2)cc(-c2ccccc2)n1CCCN1CCOCC1`: the Potency was 42.7 µM (active). With `O=C(N[C@H]1CN2CCC1CC2)c1ccc(Cl)cc1`, the Potency is 23.3 µM (active). As to `CC[C@@H]1[C@@H](C)O[C@@](O)([C@@H](C)[C@H](O)[C@H](C)[C@H]2OC(=O)C=CC=C[C@@H](C)[C@@H]([C@@H](C)[C@@H](O)[C@H](C)[C@@]3(O)C[C@H](O[C@H]4C[C@H](O)[C@H](O)[C@H](C)O4)[C@H](CC)[C@@H](C)O3)OC(=O)C=CC=C[C@@H]2C)C[C@H]1O[C@H]1C[C@H](O)[C@H](O)[C@H](C)O1`, the “activity change, negative = cytotoxicity” value is 11.3% (inactive). As for `CC(C)(O)C=CC(=O)[C@](C)(O)[C@H]1[C@H](O)C[C@]2(C)[C@@H]3CC=C4[C@@H](C=C(O)C(=O)C4(C)C)[C@]3(C)C(=O)C[C@@]12C`, the Potency is 0.0585 µM (active).

Consider `CC(C)[C@]12O[C@@H]1[C@@H]1O[C@]13[C@]1(O[C@H]1C[C@@H]1C4=C(CC[C@@]13C)C(=O)OC4)[C@H]2O`, for which the Potency was 0.147 µM (active). For `CCCN1CCO[C@@H]2c3cc(O)ccc3OC[C@@H]21`, the “activity change, negative = cytotoxicity” value is -10.4% (inactive).

On to `C[C@@]12OC(=O)[C@]1([C@@H](O)[C@@H]1C=CCCC1)NC(=O)[C@H]2CCCl`, for which the Potency is 0.737 µM (active). Still for that read-out and setting: in the case of `C=CCON=C(C[C@H]1O[C@@H]2O[C@]3(C)CC[C@@H]4[C@H](C)CC[C@@H]([C@H]1C)[C@@]24OO3)[C@H]1O[C@@H]2O[C@]3(C)CC[C@H]4[C@H](C)CC[C@@H]([C@@H]1C)[C@@]24OO3` it was 0.522 µM (active); in that of `O=c1[nH]c2ccc(Cl)cc2c(N[C@@H]2CN3CCC2CC3)c1-c1nc2ccccc2[nH]1`, 1.47 µM (active). The same measure, in the same setting: as for `COc1cc2cc(c1Cl)N(C)C(=O)C[C@H](OC(=O)C(C)C)[C@]1(C)O[C@H]1[C@H](C)[C@@H]1C[C@@](O)(NC(=O)O1)[C@H](OC)C=CC=C(C)C2`, the figure is 1.17 µM (active).

Take `O=C(O)COc1nc(Cl)c(Cl)cc1Cl`: the compound was called inactive. As for `CC(C)N[C@@H]1CCn2c(=O)[nH]c3cccc(c32)[C@@H]1O`, the “activity change, negative = cytotoxicity” value was 20.3% (inactive). As for `CC(=O)[O][Hg][c]1ccccc1`, the Potency was 3.29 µM (active). `CS(=O)(=O)c1ccc(C(=O)C2C(=O)CCCC2=O)c([N+](=O)[O-])c1`: the call was inactive.

Take `CC1=C(O)C(=O)C=C2C1=CC=C1[C@@]2(C)CC[C@@]2(C)[C@@H]3C[C@](C)(C(=O)O)CC[C@]3(C)CC[C@]12C`: the Potency was 1.85 µM (active). The same measure, in the same setting: as for `S=C(SSC(=S)N1CCCCC1)N1CCCCC1`, the figure is 1.04 µM (active).

For `CCCCCC[C@H]1C(=O)O[C@H](C)[C@H](NC(=O)c2cccc(NC=O)c2O)C(=O)O[C@@H](C)[C@@H]1OC(=O)CC(C)C`, the Potency is 5.85 µM (active).

Turning to `O=C(O)CCCOc1ccc(Cl)cc1Cl`, the “activity change, negative = cytotoxicity” value is 10% [at 95.5 µM] (inactive). For `Cc1ccccc1-n1c(Cn2ncc3c(N)ncnc32)nc2cccc(C)c2c1=O`, the Potency was 0.522 µM (active). Same read-out and setting: as for `C[C@@H]1O[C@@H](O[C@@H]2C=C3CC[C@@H]4[C@@H](CC[C@]5(C)[C@H](c6ccc(=O)oc6)CC[C@@]45O)[C@@]3(C)CC2)[C@H](O)[C@H](O)[C@H]1O`, the figure is 0.0585 µM (active). On to `CC=C(C)C(=O)N[C@@H](c1ccccc1)[C@@H](O)C(=O)O[C@H]1C[C@@]2(O)[C@@H](OC(=O)c3ccccc3)[C@@H]3[C@]4(OC(C)=O)CO[C@@H]4C[C@H](O)[C@@]3(C)C(=O)[C@H](OC(C)=O)C(=C1C)C2(C)C`, for which the “activity change, negative = cytotoxicity” value is -35.8% (inactive).

Consider `C[C@H]1CCCC=CC2C[C@H](O)C[C@@H]2[C@H](O)C=CC(=O)O1` (stereo partly drawn), for which the Potency was 0.117 µM (active). Regarding `CO[C@H]1CCC(O[C@H]2C[C@H]([C@]3(C)CC[C@]4(C[C@H](O)[C@@H](C)[C@@H]([C@@H](C)C=C(C)C(=O)[C@H](C)C[C@H](C)C(=O)O)O4)O3)O[C@]3(O[C@@H]([C@H]4O[C@@](O)(CO)[C@H](C)C[C@H]4C)C[C@H]3C)[C@H]2C)O[C@H]1C` (stereo partly drawn), the Potency is 2.33 µM (active). Still for that read-out and setting: in the case of `Cc1[nH]nc2ccc(-c3cncc(OC[C@@H](N)Cc4c[nH]c5ccccc45)c3)cc12` it was 2.33 µM (active). As for `Cc1c(N)nc([C@H](CC(N)=O)NC[C@@H](N)C(N)=O)nc1C(=O)N[C@H](C(=O)N[C@@H](C)[C@H](O)[C@@H](C)C(=O)N[C@@H](C(=O)NCCc1nc(-c2nc(C(=O)NCCC[S+](C)C)cs2)cs1)[C@@H](C)O)C(O[C@H]1O[C@H](CO)[C@H](O)[C@@H](O)[C@@H]1O[C@H]1O[C@H](CO)[C@@H](O)[C@H](OC(N)=O)[C@H]1O)c1cnc[nH]1` (stereo partly drawn), the “outcome” value was “inactive [at 45.9 µM]”. For the compound `C[C@@H]1CC[C@@]2(OC1)O[C@H]1C[C@H]3[C@@H]4CC=C5C[C@@H](O[C@@H]6O[C@H](CO)[C@@H](O[C@@H]7O[C@@H](C)[C@H](O)[C@@H](O)[C@@H]7O)[C@H](O)[C@@H]6O[C@@H]6O[C@@H](C)[C@H](O)[C@@H](O)[C@@H]6O)CC[C@]5(C)[C@@H]4CC[C@]3(C)[C@@H]1[C@H]2C`, the Potency was 4.65 µM (active).

Regarding `CC[C@@]1(O)C(=O)OCc2c1cc1n(c2=O)Cc2cc3ccccc3nc2-1`, the Potency is 0.0585 µM (active). Turning to `CCC(=O)OC1CCC2C3CCC4=CC(=O)CC[C@@]4(C)C3CC[C@]12C` (stereo partly drawn), the “activity change, negative = cytotoxicity” value was -3.88% (inactive).
